APEX1 inh: blocks human APE1 abasic DNA cleavage | P27695 | recombinant APE1, TAMRA/BHQ-2 abasic DNA cleavage fluorescence | Potency, µM (highest dose often 65.8 µM), for the others: at the highest dose activity change, negative = inhibition, hits mostly inhibitors | 0.35% of 350,000 active | AID 2517;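 note: plate controls were vehicle for no effect and reference inhibitor for full effect; nearly all actives have a fitted effect of over 55% in size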
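Substrate: short duplex with […] THF abasic site, 5'-TAMRA and 3'-BHQ-2, 50 nM final. APE1 at 0.75 nM, preincubated 15 min RT with compound. Fluorescence increase from first to third read measured activity.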
L3MBTL1 inh-1: L3MBTL1 (human) inhibition; AlphaScreen L3MBTL1–H3K9me1 peptide binding; 0.66% of 230,000 active; Potency, µM (top dose mostly 57.1 µM), without a hit: at the top dose activity, negative = inhibition, most hits filed as inhibitors; note: % is set by controls: 0 for no effect and ±100 for the full control effect; nearly all actives have a fitted effect of over 60% in size
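AlphaScreen proximity signal between nickel-chelate acceptor and streptavidin donor beads (final 10 ug/mL) reports binding of 50 nM L3MBTL1 to 75 nM biotin-H3 K9me1 peptide; complex incubated with compounds 30 min at room temperature; cefsulodin titration as control.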
WRN helicase inh: blocks human WRN helicase | WRN helicase unwinding, fluorescent forked duplex, kinetic | Potency, µM (doses to about 114 µM), without a hit: top-dose activity change, negative = inhibition, most hits filed as inhibitors | 0.46% of 360,000 active; note: % is set by controls: 0 for no effect and ±100 for the full control effect; nearly all actives have a fitted effect of over 55% in size
Target sequence (Q14191 whole entry, looked up): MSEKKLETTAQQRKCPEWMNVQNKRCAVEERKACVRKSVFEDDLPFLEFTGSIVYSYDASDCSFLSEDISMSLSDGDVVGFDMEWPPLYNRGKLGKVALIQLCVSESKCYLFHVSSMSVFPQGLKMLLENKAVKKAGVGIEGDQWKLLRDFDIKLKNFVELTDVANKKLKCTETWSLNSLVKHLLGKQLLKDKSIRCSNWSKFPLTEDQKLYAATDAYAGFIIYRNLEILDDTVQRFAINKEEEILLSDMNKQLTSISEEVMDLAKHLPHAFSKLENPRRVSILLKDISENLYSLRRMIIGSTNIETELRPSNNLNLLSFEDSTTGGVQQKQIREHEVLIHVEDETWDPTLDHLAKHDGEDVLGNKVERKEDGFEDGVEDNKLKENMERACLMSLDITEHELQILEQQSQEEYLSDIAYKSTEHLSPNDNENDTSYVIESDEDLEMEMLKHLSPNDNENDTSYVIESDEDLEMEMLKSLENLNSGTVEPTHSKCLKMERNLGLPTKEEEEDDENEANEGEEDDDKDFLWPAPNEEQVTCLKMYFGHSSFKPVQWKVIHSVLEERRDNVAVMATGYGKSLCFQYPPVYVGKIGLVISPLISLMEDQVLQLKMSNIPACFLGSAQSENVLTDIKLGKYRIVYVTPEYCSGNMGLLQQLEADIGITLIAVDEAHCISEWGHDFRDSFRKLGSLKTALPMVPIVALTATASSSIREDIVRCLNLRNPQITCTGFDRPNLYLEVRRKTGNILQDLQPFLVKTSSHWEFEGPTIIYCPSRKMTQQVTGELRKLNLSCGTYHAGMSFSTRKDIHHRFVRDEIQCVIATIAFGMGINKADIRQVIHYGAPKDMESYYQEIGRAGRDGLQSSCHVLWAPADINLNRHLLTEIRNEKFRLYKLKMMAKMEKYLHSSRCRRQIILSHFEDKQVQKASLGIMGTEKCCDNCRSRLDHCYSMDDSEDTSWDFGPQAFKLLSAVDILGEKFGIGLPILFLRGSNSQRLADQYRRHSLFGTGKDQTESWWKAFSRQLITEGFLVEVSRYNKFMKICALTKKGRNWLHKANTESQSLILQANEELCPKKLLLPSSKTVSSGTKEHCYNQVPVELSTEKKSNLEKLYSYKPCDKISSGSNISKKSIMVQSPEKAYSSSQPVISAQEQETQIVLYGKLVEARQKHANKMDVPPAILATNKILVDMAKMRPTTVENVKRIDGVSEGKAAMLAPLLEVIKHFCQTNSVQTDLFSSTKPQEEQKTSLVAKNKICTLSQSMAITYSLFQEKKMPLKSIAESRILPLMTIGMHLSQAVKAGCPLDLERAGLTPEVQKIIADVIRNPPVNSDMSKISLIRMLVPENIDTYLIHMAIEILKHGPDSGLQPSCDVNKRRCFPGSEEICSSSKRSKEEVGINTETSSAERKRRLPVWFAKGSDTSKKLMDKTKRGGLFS
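Fluorescence dequenching readout, ex 525 nm/em 598 nm, kinetic mode: forked duplex DNA (100 nM final) with adjacent fluorophore and quencher unwound by WRN (20 nM final) with 2 mM ATP. Compound preincubation 15 min, room temperature.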
FEN1 inhibitor: blocks human flap endonuclease 1; 0.35% of 390,000 active; Recombinant FEN1 flap cleavage, fluorescence, 15 min; AID 588795; Potency, µM (highest dose often 114 µM), for the others: at the highest dose activity change, negative = inhibition, actives largely listed as inhibitors; P39748; note: % is set by controls: 0 for no effect and ±100 for the full control effect; nearly all actives have a fitted effect of over 65% in size
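Quantitative HTS format: each compound was titrated, incubated with 10 nM nuclease for 15 min at room temperature, then challenged with flap substrate at 50 nM final. Signal change over 15 min gave concentration–effect curves.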
BLM helicase inh: blocks DNA unwinding by human BLM helicase; P54132; recombinant BLM DNA unwinding, fluorescence dequenching; Potency, µM (top dose mostly 56.1 µM), inactives show at the top dose activity change, negative = inhibition, hits mostly inhibitors; 0.2% of 350,000 active;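 note: plate controls were vehicle for no effect and no enzyme for full effect; nearly all actives have a fitted effect of over 35% in size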
RECQ1 inh: inhibitors of human RECQ1 DNA helicase; RECQ1 DNA unwinding, red fluorescence kinetic read; Potency, µM (series often up to 57.3 µM), without a hit: at the highest dose activity, negative = inhibition, most hits filed as inhibitors; 0.54% of 240,000 active;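 note: plate controls were vehicle for no effect and no enzyme for full effect; nearly all actives have a fitted effect of over 30% in size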
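RECQ1T1 50 nM; forked duplex (20 bp + 30-nt ss tails) 200 nM, ATP 2 mM final; pH 8.0, 2 mM MgCl2, 2.5 ug/ml poly(dI-dC); 15 min compound preincubation; discontinuous kinetic read over 2 h at RT.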
L3MBTL1 inh-2: L3MBTL1 binding inhibition validated. shares compounds with L3MBTL1 inh-1. L3MBTL1 methyl-lysine binding inhibition, biochemical qHTS. Potency, µM, actives largely listed as inhibitors. 91% of 500 active; note: nearly all actives have a fitted effect of over 70% in size
AlphaScreen ctr2: counter-screen for L3MBTL1 inhibitors: AlphaScreen signal interference; shares compounds with L3MBTL1 inh-1; AlphaScreen counterscreen, signal inhibition; Potency, µM (titrated, usually from 57.1 µM), for the others: at the highest dose activity change, negative = inhibition, usual class: inhibitors; 500 tested, under 10 active; note: 0% is about no effect
* = called active by the depositor; [ ] = another dose, or the depositor's remark. The list is not random: actives were taken first. Their share in the collection is about 1%. Calls come from the whole dose curve; as a rule, active = well fitted curve in the direction sought with a large enough effect; inconclusive = small, poorly fitted or top-dose-only effect, or another doubt; inactive = no such curve, though single readings can be large; an effect the other way counts as inactive or inconclusive. Potency is the fitted concentration of half-maximal effect.

How did CC(=O)Nc1ccc(C(=O)/C=C/c2ccco2)cc1 do in these assays?
APEX1 inh: -2%; L3MBTL1 inh-1: 32µM*; WRN helicase inh: inconclusive; FEN1 inhibitor: inconclusive; BLM helicase inh: -5%; RECQ1 inh: 6%; L3MBTL1 inh-2: 9.5*; AlphaScreen ctr2: -10%

What do the screens show for `O=C(Nc1nc(-c2ccco2)c(-c2ccco2)s1)c1cnccn1`?
APEX1 inh: -28%; L3MBTL1 inh-1: 3.5µM*; WRN helicase inh: -17%[11.6 µM]; FEN1 inhibitor: -9%; L3MBTL1 inh-2: 2.7*; AlphaScreen ctr2: 79%

Results for COc1cccc(CNC(=O)c2ccc(S(=O)(=O)N3CCCCC3)cc2)c1 ?
WRN helicase inh: 7%

What do the screens show for `Cc1ccc(S(=O)(=O)Cc2ccc(C(=O)N3CCN(Cc4ccccc4)CC3)o2)cc1`?
APEX1 inh: 1%; L3MBTL1 inh-1: 32µM*; BLM helicase inh: -26%; RECQ1 inh: inactive; L3MBTL1 inh-2: 15*; AlphaScreen ctr2: 3%

Results for CCOc1ccc(OCc2ccc(C(=O)O)o2)cc1 ?
APEX1 inh: inconclusive; L3MBTL1 inh-1: 32µM*; WRN helicase inh: -15%[11.6 µM]; FEN1 inhibitor: -10%; BLM helicase inh: 3%; RECQ1 inh: -6%; L3MBTL1 inh-2: 11*; AlphaScreen ctr2: 1%

What do the screens show for `COc1ccc(C(=O)Nc2ccc(NC(=O)c3ccco3)cc2)cc1`?
APEX1 inh: -8%; WRN helicase inh: 2%[57.1 µM]; FEN1 inhibitor: -1%; BLM helicase inh: -5%

Results for O=C(Oc1c(CN2CCOCC2)cc(Cl)c2cccnc12)c1ccccc1Br ?
APEX1 inh: -4%; L3MBTL1 inh-1: 32µM*; WRN helicase inh: -8%; FEN1 inhibitor: -24%; BLM helicase inh: -5%; RECQ1 inh: -4%; L3MBTL1 inh-2: 24*; AlphaScreen ctr2: 2%

Results for Oc1c(Br)cc(Br)cc1CNc1cccc2cccnc12 ?
APEX1 inh: -13%; L3MBTL1 inh-1: 35µM*; WRN helicase inh: -3%[11.6 µM]; FEN1 inhibitor: inconclusive; BLM helicase inh: inconclusive; L3MBTL1 inh-2: inconclusive; AlphaScreen ctr2: -17%

What do the screens show for `O=C(NC(Cc1ccccc1)C(=O)O)c1ccc(S(=O)(=O)N2CCCC2)cc1` (stereo not given)?
APEX1 inh: -5%; L3MBTL1 inh-1: 11%; WRN helicase inh: 6%; FEN1 inhibitor: 3%; BLM helicase inh: 5%; RECQ1 inh: -14%

What do the screens show for `CC(=O)c1ccc(S(=O)(=O)Nc2c(C)nn(C)c2C)cc1`?
APEX1 inh: inconclusive; L3MBTL1 inh-1: 28µM*; WRN helicase inh: -7%[11.6 µM]; FEN1 inhibitor: -9%; L3MBTL1 inh-2: inconclusive; AlphaScreen ctr2: 2%

How did O=C(COC(=O)Cc1cccc(C(F)(F)F)c1)NC(=O)NC1CCCC1 do in these assays?
APEX1 inh: -10%; L3MBTL1 inh-1: 4%; WRN helicase inh: -15%; FEN1 inhibitor: -8%

What do the screens show for `O=C(Nn1cc(C(=O)Nc2ccccc2F)c2ccccc2c1=O)c1cnccn1`?
APEX1 inh: 9%; L3MBTL1 inh-1: 40µM*; WRN helicase inh: -7%; FEN1 inhibitor: -3%; BLM helicase inh: 0%; RECQ1 inh: -12%; L3MBTL1 inh-2: inconclusive; AlphaScreen ctr2: 36%

Results for Cc1cc(=O)oc2c(CN3CCCC3)c(O)c(Cl)cc12 ?
APEX1 inh: 62%; WRN helicase inh: -12%; FEN1 inhibitor: 3%; BLM helicase inh: -4%

How did Cc1cccc(NC(=O)/C(=C\c2ccc([N+](=O)[O-])o2)NC(=O)c2ccc(Cl)cc2)c1 do in these assays?
APEX1 inh: 2%; L3MBTL1 inh-1: 28µM*; WRN helicase inh: -7%[11.6 µM]; FEN1 inhibitor: 3%; BLM helicase inh: -13%; RECQ1 inh: -1%; L3MBTL1 inh-2: 13*; AlphaScreen ctr2: 1%

Results for COc1ccc(OCC2c3cc(OC)c(OC)cc3CCN2C(=O)COc2ccc(Cl)cc2Cl)cc1 (stereo not given) ?
FEN1 inhibitor: 4%; BLM helicase inh: -9%

Results for O=C(CSc1nc(=O)n2cc(Cl)ccc2n1)Nc1cccc2ccccc12 ?
APEX1 inh: 32%; L3MBTL1 inh-1: 25µM*; WRN helicase inh: -13%; FEN1 inhibitor: 0%; L3MBTL1 inh-2: inconclusive; AlphaScreen ctr2: 9%

How did OC[C@@H]1CN(Cc2ccncc2)C[C@H](n2cnc3c(NCc4ccncc4)ncnc32)O1 do in these assays?
WRN helicase inh: -3%

What do the screens show for `Nc1cc2c(cc1[N+](=O)[O-])OCO2`?
APEX1 inh: inconclusive; L3MBTL1 inh-1: 32µM*; WRN helicase inh: -21%[57.1 µM]; FEN1 inhibitor: -31%; BLM helicase inh: -27%; RECQ1 inh: -14%; L3MBTL1 inh-2: 8.4*; AlphaScreen ctr2: 10%

What do the screens show for `CCCCN(C(=O)c1cccc(-n2cccc2)c1)c1c(N)n(CCC)c(=O)[nH]c1=O`?
APEX1 inh: -89%; L3MBTL1 inh-1: 14µM*; WRN helicase inh: 56µM*; FEN1 inhibitor: -2%; L3MBTL1 inh-2: 9.5*; AlphaScreen ctr2: 7%

What do the screens show for `COC(=O)c1c(C)cc(OC)cc1O`?
APEX1 inh: -8%; BLM helicase inh: 5%; RECQ1 inh: -10%

Results for CC(Cc1c[nH]c2ccccc12)C(=O)O (stereo not given) ?
APEX1 inh: inconclusive; L3MBTL1 inh-1: 2µM*; WRN helicase inh: -5%[11.6 µM]; FEN1 inhibitor: 14%; BLM helicase inh: -7%; RECQ1 inh: 35µM*; L3MBTL1 inh-2: 3*; AlphaScreen ctr2: 2%

What do the screens show for `c1ccc2c(c1)OCC(c1nn3c(Cn4nnc5ccccc54)nnc3s1)O2` (stereo not given)?
APEX1 inh: inconclusive; L3MBTL1 inh-1: 35µM*; WRN helicase inh: -33%[57.1 µM]; FEN1 inhibitor: -3%; BLM helicase inh: -6%; RECQ1 inh: -9%; L3MBTL1 inh-2: inconclusive; AlphaScreen ctr2: 6%

How did COC(=O)C1=C(C)N(Cc2ccc(C)cc2)C(=O)/C1=C\c1ccc(O)c(OC)c1 do in these assays?
APEX1 inh: -7%; L3MBTL1 inh-1: -20%; WRN helicase inh: -22%[57.1 µM]; FEN1 inhibitor: -19%; BLM helicase inh: -7%; RECQ1 inh: 5%

How did Cc1cc(Cl)ccc1C(O)c1ncc(-c2ccc(F)cc2)[nH]1 (stereo not given) do in these assays?
WRN helicase inh: -3%
